Data on 4 molecules can be found in PubChem BioAssay.

The source made the active and inactive calls. Unless noted, no rule for the calls is given here.

For assay [1], the system named is Wnt5a (protein binding on small-molecule microarray). Briefly: small molecules binding Wnt5a protein – biophysical, small-molecule microarray, 635/667 nm fluorescence, primary screen (AID 1142).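 Also: fluorescence read at 667 nm with signal to noise per printed feature.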 Particulars: 635 nm fluorescence, higher = more signal.
Assay [2] can be described thus: ATP-based viability of Huh7 replicon cells – cell-based, CellTiter-Glo luminescence, basal, 48 h, cytotoxicity control for HCV replication inhibitor project, primary screen (AID 1143).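 Also: Huh7 hepatoma cells carrying a hepatitis C replication reporter with no stimulus; test concentration not given here.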 Particulars: higher = more signal, called active from +8 up or from −8 down. (Replicon systems follow genome replication, usually without infectious particles.)
Assay [3] can be described thus: Pseudomonas biofilm growth suppression – PAO1 strain, BacTiter-Glo luminescence, LB-PBS, primary screen (AID 1144). The conditions noted are these: P. aeruginosa PAO1 biofilm, 12 h, higher = more signal.
Assay [4] in a line: basal CRE-LacZ reporter activity in PC12 – cell-based, unstimulated, primary screen (AID 1145). Particulars: no forskolin, luminescence, 4.5 h, higher = more signal, called active from +8 up or from −8 down.
Assay [5] is described as follows: forskolin-driven CRE-LacZ activity in PC12 – cell-based, CRE-LacZ reporter, forskolin-stimulated, primary screen (AID 1146).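 Also: PC12 cells with 6xCRE LacZ reporter stimulated by forskolin 10 µM; beta-galactosidase reporter signal reflecting CREB driven transcription.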 The conditions noted are these: luminescence, 4.5 h, higher = more signal, called active from +8 up or from −8 down.
For assay [6], the target named is Streptavidin (Streptomyces avidinii) (UniProt P22629). Briefly: compounds binding control protein streptavidin – biophysical, small-molecule microarray, 635/667 nm fluorescence, artefact control for SMM compound annotation, primary screen (AID 1147).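 Also: signal reflects streptavidin binding to arrayed compounds as a control protein.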 The conditions noted are these: higher = more signal.
Assay [7] in a line: probe aInhba binding on compound microarray – biochemical, small-molecule microarray, 635/667 nm fluorescence, primary screen (AID 1148).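 Also: score merges 667nm spot fluorescence with signal-to-noise for antibody binding to printed compounds.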 Particulars: higher = more signal.
The target in assay [8] is Torsin-1A (Homo sapiens) (UniProt O14656). Briefly: TOR1A wild-type binding on microarray – cell lysate, small-molecule microarray, lysate, 635/667 nm, primary screen (AID 1149). Particulars: COS7 hTOR1A-WT lysate, 635 nm fluorescence, higher = more signal.
Assay [9] shares this target. Briefly: torsin A mutant lysate binding on microarrays – cell lysate, small-molecule microarray, COS7 lysate, 635/667 nm fluorescence, primary screen (AID 1150).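 Also: score pools 667 nm emission and signal to noise measuring lysate protein binding.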 Particulars: COS7 hTOR1A mutant lysate, 635 nm fluorescence, higher = more signal.
In assay [10] the test system is Sonic hedgehog protein (Shh). Briefly: Sonic hedgehog microarray binding compounds – biochemical, small-molecule microarray, 635/667 nm fluorescence, primary screen (AID 1151).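 Also: Shh protein binding to compounds spotted on small-molecule microarray slides; score combines spot fluorescence intensity with signal-to-noise across triplicate slides.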 The conditions noted are these: 635 nm fluorescence, higher = more signal.
Assay [11] in a line: optical density shifts of acrAB sulA E. coli – strain DRC41, OD650, 48 h, E. coli filamentation inducer project, primary screen (AID 1152).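 Also: E. coli MC1000 strain DRC41 lacking acrAB efflux pump and sulA.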 Particulars: higher = more signal, called active from +8 up or from −8 down.
The nature of assay [12]: probe aLefty1 binding on compound microarray – biochemical, small-molecule microarray, 635/667 nm fluorescence, primary screen (AID 1153).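 Also: score merges spot fluorescence with signal-to-noise ratio from the scanned slide images.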 Particulars: higher = more signal.
The nature of assay [13]: plasmodial surface anion channel blockers, osmotic lysis – cell-based, P. falciparum Indochina, OD700, 1 h, primary screen (AID 1154). The conditions noted are these: P. falciparum Indochina infected RBC osmotic lysis, higher = more signal, called active from +8 up or from −8 down.
A short description of assay [14]: plasmodial surface anion channel blockers, osmotic lysis – cell-based, P. falciparum Indochina, OD700, 2 h, primary screen (AID 1155).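 Also: lysis reports solute entry through the parasite surface anion channel PSAC.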 Particulars: P. falciparum Indochina infected erythrocytes, higher = more signal, called active from +8 up or from −8 down.
The nature of assay [15]: changes in parasitized red cell lysis, either direction – P. falciparum Indochina, OD700, 3 h, PSAC antagonist project, primary screen (AID 1156). The conditions noted are these: P. falciparum-infected erythrocytes, osmotic lysis, higher = more signal, called active from +8 up or from −8 down.
Assay [16] is described as follows: plasmodial surface anion channel blockers, osmotic lysis – cell-based, P. falciparum Indochina, OD700, 18 h, primary screen (AID 1157). Particulars: P. falciparum Indochina infected erythrocytes, osmotic lysis OD700, 18 h; higher = more signal, called active from +8 up or from −8 down.
Assay [17] in a line: S6 kinase pathway phospho-S6 level changes – cell-based, A549, cytoblot, luminescence, serum-stimulated, primary screen (AID 1158).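 Also: serum-stimulated A549 lung adenocarcinoma cells; signal is phosphorylated S6 detected by cytoblot immunostaining with HRP secondary.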 Particulars: 5 h, higher = more signal.
For assay [18], the target named is NADPH oxidase 2 (Homo sapiens) (UniProt P04839). Briefly: compounds shifting NOX2 Amplex Red fluorescence – cell-based, HEK293-NOX2, PMA-stimulated, NOX inhibitor project, primary screen (AID 1159). Also: test concentration not given here. The conditions noted are these: 45 min, higher = more signal, called active from +8 up or from −8 down.
The target in assay [19] is NADPH oxidase 4 (Homo sapiens) (UniProt Q9NPH5). Nature of the assay: compounds shifting NOX4 Amplex Red fluorescence – cell-based, HEK293-NOX4, tetracycline-induced, NOX inhibitor project, primary screen (AID 1160). Particulars: HEK293-NOX4, Amplex Red H2O2 fluorescence, 45 min; higher = more signal, called active from +8 up or from −8 down.
The target in assay [20] is NADPH oxidase 5 (Homo sapiens) (UniProt Q96PH1). Briefly: compounds shifting NOX5 Amplex Red fluorescence – cell-based, HEK293-NOX5, NOX inhibitor project, primary screen (AID 1161). Particulars: HEK293-NOX5, ionomycin, 45 min, higher = more signal.
NADPH oxidase 5 (Homo sapiens), sequence (Q96PH1 whole entry, looked up): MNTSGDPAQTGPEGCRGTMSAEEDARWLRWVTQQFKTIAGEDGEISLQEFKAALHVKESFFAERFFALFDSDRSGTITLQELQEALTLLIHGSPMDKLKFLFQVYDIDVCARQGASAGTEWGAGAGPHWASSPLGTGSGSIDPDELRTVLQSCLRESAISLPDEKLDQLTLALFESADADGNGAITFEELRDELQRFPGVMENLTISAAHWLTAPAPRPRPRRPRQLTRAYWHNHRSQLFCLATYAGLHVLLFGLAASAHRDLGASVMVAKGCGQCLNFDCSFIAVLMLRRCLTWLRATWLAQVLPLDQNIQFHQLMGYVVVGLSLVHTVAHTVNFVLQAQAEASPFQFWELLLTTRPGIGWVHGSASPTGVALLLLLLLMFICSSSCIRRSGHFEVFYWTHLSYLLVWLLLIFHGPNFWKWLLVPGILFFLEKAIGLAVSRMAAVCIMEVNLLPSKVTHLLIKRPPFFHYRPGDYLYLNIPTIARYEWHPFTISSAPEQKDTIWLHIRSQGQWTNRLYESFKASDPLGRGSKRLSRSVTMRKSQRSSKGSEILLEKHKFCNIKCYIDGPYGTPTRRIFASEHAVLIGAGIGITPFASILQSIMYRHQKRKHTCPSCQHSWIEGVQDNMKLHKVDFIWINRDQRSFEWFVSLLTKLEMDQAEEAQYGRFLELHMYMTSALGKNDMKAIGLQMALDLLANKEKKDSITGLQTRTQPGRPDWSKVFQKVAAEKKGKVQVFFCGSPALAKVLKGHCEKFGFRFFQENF

NADPH oxidase 2 (Homo sapiens), sequence (P04839 whole entry, looked up): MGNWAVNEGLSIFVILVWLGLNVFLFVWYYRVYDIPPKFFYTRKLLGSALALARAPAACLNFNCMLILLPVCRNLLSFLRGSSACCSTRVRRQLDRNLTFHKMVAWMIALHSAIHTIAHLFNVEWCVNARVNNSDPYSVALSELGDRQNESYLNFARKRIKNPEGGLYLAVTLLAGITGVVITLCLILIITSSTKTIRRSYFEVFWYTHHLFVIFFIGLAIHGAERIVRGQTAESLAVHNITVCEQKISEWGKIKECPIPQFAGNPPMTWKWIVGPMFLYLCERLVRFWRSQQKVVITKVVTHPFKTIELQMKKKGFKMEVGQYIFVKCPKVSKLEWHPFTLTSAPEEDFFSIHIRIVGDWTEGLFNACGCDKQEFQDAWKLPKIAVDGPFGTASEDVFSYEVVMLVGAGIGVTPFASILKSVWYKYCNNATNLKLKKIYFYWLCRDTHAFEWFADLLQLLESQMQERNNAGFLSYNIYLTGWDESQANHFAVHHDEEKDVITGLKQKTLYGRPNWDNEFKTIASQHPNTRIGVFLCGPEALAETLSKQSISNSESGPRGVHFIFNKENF
NADPH oxidase 4 (Homo sapiens), sequence (Q9NPH5 whole entry, looked up): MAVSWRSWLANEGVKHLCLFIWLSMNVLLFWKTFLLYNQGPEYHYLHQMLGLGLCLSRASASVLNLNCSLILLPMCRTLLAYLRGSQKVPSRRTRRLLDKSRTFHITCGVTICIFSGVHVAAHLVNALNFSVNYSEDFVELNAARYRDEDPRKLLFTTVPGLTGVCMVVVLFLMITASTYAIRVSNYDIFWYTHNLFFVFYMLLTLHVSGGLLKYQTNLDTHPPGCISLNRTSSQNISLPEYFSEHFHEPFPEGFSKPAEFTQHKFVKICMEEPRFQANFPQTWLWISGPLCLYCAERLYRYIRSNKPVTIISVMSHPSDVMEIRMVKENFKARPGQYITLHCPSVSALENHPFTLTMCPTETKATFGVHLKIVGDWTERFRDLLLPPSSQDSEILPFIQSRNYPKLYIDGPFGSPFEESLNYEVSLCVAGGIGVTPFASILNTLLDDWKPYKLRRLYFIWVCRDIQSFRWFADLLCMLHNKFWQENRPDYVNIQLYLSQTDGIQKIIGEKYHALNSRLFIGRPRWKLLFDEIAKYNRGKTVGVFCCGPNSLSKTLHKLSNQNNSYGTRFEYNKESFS
Streptavidin (Streptomyces avidinii), sequence (P22629 whole entry, looked up): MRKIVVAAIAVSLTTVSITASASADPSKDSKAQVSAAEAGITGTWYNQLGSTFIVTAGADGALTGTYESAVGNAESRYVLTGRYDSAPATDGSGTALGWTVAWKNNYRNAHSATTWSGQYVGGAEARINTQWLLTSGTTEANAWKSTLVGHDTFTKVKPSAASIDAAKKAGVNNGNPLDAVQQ
Torsin-1A (Homo sapiens), sequence (O14656 whole entry, looked up): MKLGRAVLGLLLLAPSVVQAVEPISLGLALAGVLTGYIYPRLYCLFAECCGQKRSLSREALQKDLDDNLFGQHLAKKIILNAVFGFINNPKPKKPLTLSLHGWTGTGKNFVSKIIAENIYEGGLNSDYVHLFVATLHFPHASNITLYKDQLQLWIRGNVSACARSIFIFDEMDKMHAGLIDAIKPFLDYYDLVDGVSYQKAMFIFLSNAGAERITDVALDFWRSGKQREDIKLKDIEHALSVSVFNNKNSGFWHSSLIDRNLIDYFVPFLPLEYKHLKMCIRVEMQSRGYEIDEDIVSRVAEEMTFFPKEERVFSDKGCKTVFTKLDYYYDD

As to `C=CC[C@@]1(C(=O)NCC(O)CO)N=C(c2ccc(OCCCO)cc2)O[C@@H]1c1ccccc1CN=[N+]=[N-]` (stereo not given in full), the composite z-score is -0.233 in assay [1]; 0.0285 in assay [6]; 0.0705 in assay [7]; 1.09 with Torsin-1A (Homo sapiens) [8]; 2.13 with Torsin-1A (Homo sapiens) [9]; -0.364 in assay [10]. The composite z-score in assay [12] stood at 0.129. Besides, the z-score in [2] is -1.74 (inactive); in assay [3] it was -0.427 (inactive); in assay [4], -0.459 (inactive); in assay [5], -0.783 (inactive); in [11], 1.39 (inactive); in assay [13], 24.9 (active). Besides, the z-score was 9.51 (active) in assay [14]; 1.99 (inactive) in [15]; 1.25 (inactive) in assay [16]; 0.281 in [17]; -0.424 (inactive) in [18]; 0.495 (inactive) in [19]. The z-score in assay [20] was -0.927.
As for `C=CCN1C(=O)[C@@]2(Cc3ccccc3)N=C(c3ccc(OCCCO)cc3)O[C@H]2c2ccccc21`, the composite z-score in assay [1] is 0.358; in assay [6], 0.653; in assay [7] it was 0.346; with Torsin-1A (Homo sapiens) [8] it was 0.238; with Torsin-1A (Homo sapiens) [9], 1.56; in assay [10] it was 1.28. In addition, the composite z-score in assay [12] stood at 0.48. Moreover, the z-score in assay [2] was -1.81 (inactive); in [3], 0.294 (inactive); in [4] it was 1.07 (inactive); in assay [5], -0.984 (inactive); in assay [11], 0.0648 (inactive); in assay [13], 33.3 (active). Moreover, the z-score is 32 (active) in assay [14]; 2.61 (inactive) in assay [15]; 9.79 (active) in assay [16]; -0.586 in [17]; -1.87 (inactive) in [18]; 0.969 (inactive) in [19]. The z-score in [20] worked out at 0.0569.
On to `O=C1C[C@@](C(=O)NCCN2CCOCC2)(c2ccc([N+](=O)[O-])cc2)[C@@H](c2ccc(CO)cc2)N1C1CCCCC1`, for which the composite z-score stood at 0.25 in assay [1]; 0.316 in [6]; 0.196 in assay [7]; 0.143 in the assay with Torsin-1A (Homo sapiens) [8]; 0.555 with Torsin-1A (Homo sapiens) [9]; 0.452 in assay [10]. This molecule also had a composite z-score in [12] of -0.154. Moreover, the z-score in assay [2] was 0.204 (inactive); in assay [3] it was 0.82 (inactive); in assay [4] it was 0.351 (inactive); in assay [5], -0.303 (inactive); in [11], 1.21 (inactive); in assay [13], 2.02 (inactive). Also, the z-score in assay [14] is 0.834 (inactive); in assay [15], 3.08 (inactive); in assay [16] it was -0.137 (inactive); in assay [17] it was -0.371; in assay [18], 0.768 (inactive); in assay [19], 0.947 (inactive). In addition, the z-score in [20] worked out at 0.24.
Regarding `CCCC[C@@H]1C[C@H]1[C@@H](NC(=O)c1cccs1)c1ccc(Cl)cc1`, the composite z-score was -0.29 in [1]; -1.05 in assay [6]; -0.224 in [7]; -0.989 with Torsin-1A (Homo sapiens) [8]; -1.01 in the assay with Torsin-1A (Homo sapiens) [9]; -1.75 in assay [10]. In addition, in assay [12], the composite z-score was -0.124. The z-score is -3.19 (inactive) in assay [2]; -0.288 (inactive) in assay [3]; 0.39 (inactive) in assay [4]; 0.958 (inactive) in assay [5]; -1.06 (inactive) in [11]; 0.492 (inactive) in [13]. Moreover, the z-score in assay [14] is -0.696 (inactive); in [15], 1.13 (inactive); in [16], -1.93 (inactive); in assay [17], 1.38; in assay [18] it was -3.93 (inactive); in assay [19], -6.76 (inactive). The z-score in assay [20] was -2.26.
